# In the library only some 5.3% were active in any assay of this set; here they are far more common.
# BAZ2B inh = BAZ2B (human) inhibition; Potency, µM (titrated, usually from 114 µM), for the others: top-dose activity change, negative = inhibition, actives largely listed as inhibitors; hit rate 4.4% among 360,000; AID 504333; AlphaScreen BAZ2B-H3K14Ac peptide displacement; note: potency is the fitted concentration of half-maximal effect; % is set by controls: 0 for no effect and ±100 for the full control effect; nearly all actives have a fitted effect of over 60% in size
#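 AlphaScreen luminescence quantifies BAZ2B engagement of H3K14Ac peptide; the protein and biotinylated peptide are both at 50 nM final, buffer PBS pH 7.4 with 0.01% Tween-20, all steps at room temperature.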
# Six1-Eya2 blk = blocks human Six1 binding to Eya2. hit rate 0.56% among 360,000. AlphaScreen GST-Six1/His-Eya2 binding, biochemical; hits give low values. Q15475+O00167. activity change, % (no concentration beside the values). AID 651725; in the data active = activity change below about -65%; inconclusive = mostly about -30% to -63%; note: % is set by controls: 0 for no effect and ±100 for the full control effect
# Target sequence (O00167 whole entry, looked up): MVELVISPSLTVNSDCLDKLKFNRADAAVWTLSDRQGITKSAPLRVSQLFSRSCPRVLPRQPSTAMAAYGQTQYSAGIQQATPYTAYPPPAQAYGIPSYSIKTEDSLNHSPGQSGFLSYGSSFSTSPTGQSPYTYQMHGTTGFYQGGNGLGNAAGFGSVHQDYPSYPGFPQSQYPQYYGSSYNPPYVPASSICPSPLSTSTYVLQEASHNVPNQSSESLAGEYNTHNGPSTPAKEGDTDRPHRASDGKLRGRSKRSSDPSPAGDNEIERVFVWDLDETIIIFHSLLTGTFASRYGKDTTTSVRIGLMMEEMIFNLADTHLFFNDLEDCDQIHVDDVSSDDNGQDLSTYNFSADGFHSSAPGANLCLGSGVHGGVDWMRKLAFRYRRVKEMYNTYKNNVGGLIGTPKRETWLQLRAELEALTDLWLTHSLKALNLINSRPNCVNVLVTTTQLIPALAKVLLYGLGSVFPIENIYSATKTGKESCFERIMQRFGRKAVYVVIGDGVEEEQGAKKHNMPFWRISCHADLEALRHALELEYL
# Target sequence (Q15475 whole entry, looked up): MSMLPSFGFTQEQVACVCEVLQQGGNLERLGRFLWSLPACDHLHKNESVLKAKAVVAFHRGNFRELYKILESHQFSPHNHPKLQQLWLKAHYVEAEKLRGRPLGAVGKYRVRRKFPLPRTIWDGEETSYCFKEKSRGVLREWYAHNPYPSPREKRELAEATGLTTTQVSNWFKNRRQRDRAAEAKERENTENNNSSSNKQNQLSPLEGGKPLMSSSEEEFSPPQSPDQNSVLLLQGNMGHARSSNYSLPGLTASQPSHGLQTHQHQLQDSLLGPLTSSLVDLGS
#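 AlphaScreen with GST-Six1 and His-Eya2 (5X mix: 250 nM and 500 nM), glutathione donor and nickel acceptor beads; buffer 50 mM Tris pH 8.0, 300 mM NaCl, 1 mM TCEP; 1 h at 37 C in the dark.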
# HP1b chromo inh = HP1-beta chromodomain-methylated histone interaction inhibition; P83916; AID 540317; hit rate 0.56% among 390,000; AlphaScreen HP1-beta / biotin-H3K9me3 peptide binding; Potency, µM (top dose mostly 114 µM), without a hit: at the highest dose activity change, negative = inhibition, usual class: inhibitors; note: potency is the fitted concentration of half-maximal effect; nearly all actives have a fitted effect of over 70% in size
#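 AlphaScreen: HP1-beta (50 nM) preformed 30 min with biotin-H3(1-18)K9me3 peptide (50 nM) in PBS pH 7.4, 0.01% Tween-20. Compound added for 30 min at RT, then streptavidin donor/nickel chelate acceptor beads (10 ug/mL) for 30 min.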
# TDP1 inh = TDP1 (human) enzyme inhibition | Q9NUW8 | Potency, µM (titrated, usually from 130 µM), without a hit: at the top dose activity change, negative = inhibition, actives largely listed as inhibitors | recombinant TDP1, AlphaScreen DNA substrate cleavage | hit rate 0.28% among 350,000; note: potency is the fitted concentration of half-maximal effect; % is set by controls: 0 for no effect and ±100 for the full control effect; nearly all actives have a fitted effect of over 40% in size
#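 Signal: AlphaScreen proximity between streptavidin donor and anti-FITC acceptor beads on intact substrate. Reaction: Tdp1 1 nM, substrate 15 nM final, 5 min RT after 15 min compound preincubation.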
# JMJD2A Tudor inh = JMJD2A Tudor domain (human) inhibition; AlphaScreen JMJD2A-Tudor / H3K4me3 peptide binding; O75164; hit rate 4.4% among 390,000; Potency, µM (doses to about 114 µM), without a hit: at the highest dose activity change, negative = inhibition, most hits filed as inhibitors; note: potency is the fitted concentration of half-maximal effect; % is set by controls: 0 for no effect and ±100 for the full control effect; nearly all actives have a fitted effect of over 50% in size
# CtBP-E1A inh = blocks the CtBP interaction with E1A. AlphaScreen GST-E1A/His-CtBP binding, 1536-well; hits give low values. hit rate 0.49% among 340,000. activity change, % (concentration not given with the values); in the data active = activity change below about -65%; inconclusive = mostly about -30% to -63%; note: % is set by controls: 0 for no effect and ±100 for the full control effect
#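 Homogeneous bead-based format: GST-tagged E1A captured on glutathione donor beads, His-tagged CtBP on nickel acceptor beads; compounds precede bead addition by 2 h at 37 °C.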
# * marks the source's active call; other numbers are inactive results; ? = inconclusive; . = no result shown; [ ] = another dose, or the depositor's remark. Unless noted, calls come from the whole dose curve; as a rule, active = well fitted inhibition curve with a large enough effect; inconclusive = small, poorly fitted or top-dose-only effect; inactive = no such curve, though single readings can be large or run the other way.
SMILES,BAZ2B inh,Six1-Eya2 blk,HP1b chromo inh,TDP1 inh,JMJD2A Tudor inh,CtBP-E1A inh
Cc1ccc(NC(=O)N2CCN(C)c3ncccc32)cc1C,-11%,.,29%,-1%,-6%,.
COc1cc(/C=C(\C#N)C(=O)NCc2ccccc2)ccc1OCc1ccc(C(=O)O)cc1,-17%,-10,-16%,0%,-17%[11.4 µM],?
COc1ccccc1/C=C\C=N\n1c(-c2ccc(Cl)cc2)n[nH]c1=S,-10%,-13,-16%,0%,-31%,-3
Cc1cccc(NC(=O)CN(C)S(=O)(=O)c2ccc3c(c2)CCC(=O)N3)c1C,-7%,.,13%,6%,-19%,.
O=C(NC(C(=O)N/N=C/c1cc([N+](=O)[O-])ccc1O)c1n[nH]c(=O)c2ccccc12)c1ccccc1 (stereo unspecified),32µM*,-90*,4%,2%[0.0935 µM],45µM*,-88*
CCCCNC(=O)Cn1nc(Cc2ccncc2)c2ccccc2c1=O,-11%,7,19%,.,-10%,.
COCCOCC(O)CN1CCN(c2ccc(C)cc2)CC1 (stereo unspecified),.,4,-38%,0%,?,-4
CCn1cc(S(=O)(=O)c2ccc(C)cc2C)c(=O)c2cc(F)c(N3CCCCC3)cc21,-7%,.,21%,0%,-16%,.
Cn1c(SCC(=O)c2ccc(O)c(O)c2)nnc1-c1ccccc1,?,4,16%,.,-14%,-1
CC(C)Oc1ccccc1/C=N/Nc1ccccc1[N+](=O)[O-],5.6µM*,-72*,?,12%,14µM*,-76*
Cc1ccc(-c2cn3c(n2)sc2cc(C(=O)NC4CCCCCC4)ccc23)c(C)c1,-1%,.,51%,0%,2%,.
O=C(O)CCN1C(=O)/C(=C/c2ccc(-c3nc4ccccc4s3)o2)SC1=S,3.5µM*,?,?,5%,6.3µM*,-27
COc1cccc(C(=O)NC(=S)Nc2ccc(N3CCCC3)cc2)c1,13µM*,-68*,?,14%,40µM*,?
Cc1ccc(/C(O)=C2\C(=O)C(=O)N(CC(C)O)C2c2ccccn2)cc1 (stereo unspecified),19%,3,10%,3%,35µM*,-2
O=Cc1cc(N=Nc2ccc(S(=O)(=O)O)cc2)ccc1O,.,-28,-3%,.,-19%,-2
O=C(Cc1n[nH]c(=O)[nH]c1=O)N/N=C/c1c(O)ccc2ccccc12,-20%,-87*,11%,2%,-31%,-68*
Cc1cc(C(=O)O)ccc1-c1ccc(CO)o1,-26%,-3,46%,-3%,-7%,0
CCn1c(SC)nnc1-c1nn(-c2ccccc2)ccc1=O,?,-3,?,4%,4µM*,18
COc1ccccc1S(=O)(=O)N1CCN(c2nc(-c3cccs3)nc3ccccc23)CC1,.,.,37%,0%,-14%,.
O=C(O)c1cccc2c1C(=O)c1ccc(-c3ccc(Cl)c(C(F)(F)F)c3)cc1S2(=O)=O,?,-3,15%,-5%,79µM*,.
COc1ccc(-c2cc(C(F)F)n3ncc(C(=O)N4CCc5ccccc54)c3n2)cc1,?,-9,?,3%,20µM*,.
Cc1ccc(C2c3c(oc4ccccc4c3=O)C(=O)N2CCCN2CCOCC2)o1 (stereo unspecified),-4%,0,23%,-2%,14µM*,-2
N#Cc1cccc(NC(=O)C2CCN(c3ncccn3)CC2)c1,-11%,.,14%,0%,-21%,.
Cn1c(=O)cc(SCC(=O)N2CCN(c3ccc(F)cc3)CC2)c2ccc(Cl)cc21,.,.,34%,2%,-13%,.
CSc1nsc(SC)c1C(=O)NCCNS(=O)(=O)c1ccc(C)cc1,50µM*,-4,30%,7%,-11%,0
SMILES,BAZ2B inh,Six1-Eya2 blk,HP1b chromo inh,TDP1 inh,JMJD2A Tudor inh,CtBP-E1A inh
CCCCCCCCCCSc1n[nH]c(NC(C)=O)n1,2%,0,31%,2%,-5%,5
CCCOC(=O)c1cc(-c2ccc(/C=C3/C(=O)N(C)C(=O)C(C#N)=C3C)o2)ccc1Cl,.,-4,?,.,56µM*,-2
Cc1nn(CC(=O)Nc2cc(F)ccc2F)c(=O)c2cccn12,-15%,.,39%,3%,-4%,.
Cc1ccc2nc(N/N=C/c3ccco3)cc(C)c2c1,45µM*,-10,-4%,10%,?,-15
CC(C)(C)OC(=O)N1CCC[C@H]1C(=O)NCc1ccc(Cl)cc1Cl,-3%,5,-5%,-3%,45µM*,-5
CC1(C)CC(=O)C2=C(C1)NC(Nc1nc3ccccc3o1)=NC2c1cccnc1 (stereo unspecified),.,.,29%,0%,-13%,.
Cc1ccc2c(c1)Cc1c(nc(-c3ccc(Cl)cc3)nc1SCC(=O)N1CCCCC1)O2,-3%,.,22%,1%,-8%,.
CCCCn1c(NCc2cc(Br)ccc2O)nc2ccccc21,1%,.,45%,-2%[12.3 µM],-20%,.
O=C(O)CCc1nc(-c2ccccc2)no1,.,1,49%,2%,-6%[57.1 µM],6
Cc1cc(/C=N/Nc2ccc([N+](=O)[O-])cn2)c(C)n1-c1ccc(C(=O)O)cc1,50µM*,?,-36%,.,?,-13
COc1cccc(-c2cc(C(F)(F)F)n3nc(C)c(-c4ccccc4)c3n2)c1,-17%,.,12%,3%,-13%,.
CCOC(=O)C(C)Sc1nc(-c2ccccn2)ncc1OC (stereo unspecified),3.2µM*,-91*,9%,3%,-17%[11.4 µM],.
O=C(c1ccccc1O)N(Cc1ccccc1)Cc1ccccc1,.,.,.,1%,-35%,.
COc1ccccc1N1C(=O)c2ccccc2C1=O,.,.,.,0%,-31%,.
O=C(O)Cn1c2ccccc2c2n[nH]c(=S)nc21,50µM*,0,-20%,.,20µM*,-16
CCOC(=O)c1c(C)[nH]c(C(=O)N2CCN(c3ccc(OC)cc3)CC2)c1C,40µM*,-14,-22%,3%,?,-3
Cc1ccc(N2NC(=O)/C(=C\c3cc4c(cc3[N+](=O)[O-])OCO4)C2=O)cc1C,45µM*,-19,?,3%,?,-1
COc1ccc(CCNC(=O)C(=O)NCC(c2cccs2)S(=O)(=O)c2ccc(C)cc2)cc1 (stereo unspecified),2%,.,27%,3%,-3%,.
Cc1sc2nc(-c3ccncc3)[nH]c(=O)c2c1-c1ccccc1,4%,.,.,3%,.,.
CC/C(=C/c1sc2ccccc2[n+]1CC)SC,?,-4,31%,3%,25µM*,15
Cc1nnc(Nc2ccc(Cl)cc2)s1,5%,-2,18%,.,-1%,-9

# High-throughput results deposited in PubChem BioAssay by National Center for Advancing Translational Sciences (NCATS).
